# In the library only some 0.41% were active in any assay of this set; here they are far more common.
# N370S GC mod: qHTS Assay for Inhibitors and Activators of N370S glucocerebrosidase as a Potential Chaperone Treatment of Gaucher Disease; Lysosomal acid glucosylceramidase (Homo sapiens), P04062; N370S GC spleen homogenate, 4MU-glucoside fluorescence; Potency, µM (top dose mostly 59.4 µM), for the others: top-dose activity change, negative = inhibition, most hits filed as inhibitors; hit rate 0.092% among 330,000; AID 2101, 2009;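 also: potency is read from the fitted curve at half-maximal effect; 0% = full enzyme activity and -100% = no enzyme basal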
# GLA inh pH 4.5: qHTS Assay for Inhibitors of Human alpha-Galactosidase at pH 4.5; activity change, negative = inhibition, % at 105 µM; 230,000 tested, under 10 active; purified enzyme, 4-MU-alpha-Gal fluorescence, pH 4.5; AID 1467, 2008;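 also: 0% = full activity with enzyme and -100% = basal without enzyme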
# Target sequence (P06280 whole entry, looked up): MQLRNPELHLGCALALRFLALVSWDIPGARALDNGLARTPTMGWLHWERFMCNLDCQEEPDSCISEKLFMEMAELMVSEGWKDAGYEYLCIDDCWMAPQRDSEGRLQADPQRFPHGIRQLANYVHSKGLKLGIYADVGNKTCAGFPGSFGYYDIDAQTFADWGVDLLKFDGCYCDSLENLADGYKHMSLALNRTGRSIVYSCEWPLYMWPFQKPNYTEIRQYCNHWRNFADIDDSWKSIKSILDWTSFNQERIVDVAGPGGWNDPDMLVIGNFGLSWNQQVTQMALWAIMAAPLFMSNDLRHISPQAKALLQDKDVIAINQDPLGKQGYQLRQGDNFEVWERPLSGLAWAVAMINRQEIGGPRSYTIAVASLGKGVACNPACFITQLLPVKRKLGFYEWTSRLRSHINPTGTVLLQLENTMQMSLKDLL
# GLA spleen mod: qHTS Assay for Inhibitors and Activators of Human alpha-Galactosidase From Spleen Homogenate; Alpha-galactosidase A (Homo sapiens), P06280; human spleen homogenate, 4MU-alpha-Gal fluorescence, 40 min; Potency, µM (top dose mostly 80 µM), inactives show at the top dose activity change, negative = inhibition, hits mostly inhibitors; hit rate 0.008% among 240,000;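 also: potency is read from the fitted curve at half-maximal effect; 0% = enzyme with vehicle and -100% = no enzyme basal signal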
#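 Spleen homogenate 1 ug + cpd (titration) + 4-MU-alpha-D-galactopyranoside 1 mM; 37C 40 min; 50 mM citrate/phosphate pH 5.0, 0.01% Tween-20; stop pH 10; fluorescence 365/440; AC50 via Hill.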
# GAA inhib: qHTS Assay for Inhibitors of Human alpha-Glucosidase as a Potential Chaperone Treatment of Pompe Disease; Lysosomal alpha-glucosidase (Homo sapiens), P10253; purified human GAA, 4-MU-alpha-glucoside fluorescence; Potency, µM (highest dose often 76.9 µM), without a hit: top-dose activity change, negative = inhibition, most hits filed as inhibitors; hit rate 0.005% among 200,000;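 also: potency is read from the fitted curve at half-maximal effect; plate controls were uninhibited enzyme wells for no effect and no-enzyme background for full effect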
#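 Activity normalized between no-enzyme (basal) and enzyme-only wells. Conditions: 4 nM human enzyme, 400 uM fluorogenic substrate, citrate/phosphate pH 5.0 with Tween-20, 20 min room temperature, compounds up to 77 uM.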
# GAA glycogen mod: qHTS Assay for Inhibitors and Activators of Human alpha-Glucosidase Cleavage of Glycogen. Potency, µM (doses to about 76.4 µM), without a hit: at the highest dose activity change, negative = inhibition, most hits filed as inhibitors. recombinant GAA, glycogen substrate, Amplex Red glucose oxidase fluorescence. hit rate 0.38% among 300,000;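 also: potency is read from the fitted curve at half-maximal effect; 0% = full enzyme reaction and -100% = no-enzyme basal signal; the screen sought inhibitors and activators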
#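 Recombinant human enzyme (4 nM); glycogen substrate; 37 C, 40 min, pH 5.0. Readout: coupled glucose oxidase/Amplex Red fluorescence.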
# aGlu spleen mod: qHTS Assay for Inhibitors and Activators of Human alpha-Glucosidase From Spleen Homogenate. Lysosomal alpha-glucosidase (Homo sapiens), P10253. human spleen homogenate, 4-MU-alpha-glucoside fluorescence. Potency, µM (series often up to 79.9 µM), for inactives: at the highest dose activity change, negative = inhibition, most hits filed as inhibitors. hit rate 0.006% among 240,000. AID 2112, 2009;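 also: potency is read from the fitted curve at half-maximal effect; 0% = enzyme with vehicle and -100% = no enzyme basal signal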
#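 Human spleen homogenate (1 ug) with 4-methylumbelliferyl-alpha-D-glucopyranoside (1 mM final) in 50 mM citrate/phosphate pH 5.0, 0.01% Tween-20; 40 min at 37 C. Stopped at pH 10; 4-MU fluorescence Ex 365/Em 440 nm; AC50 by Hill fit.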
# Starred values were filed as active, the others as inactive; ? = inconclusive; . = no result given; [ ] = another dose, or the depositor's remark. Calls follow the shape of the dose curve; as a rule, active = well fitted curve in the direction sought with a large enough effect; inconclusive = small, poorly fitted or top-dose-only effect, or another doubt; inactive = no such curve, though single readings can be large; an effect the other way counts as inactive or inconclusive.
SMILES,N370S GC mod,GLA inh pH 4.5,GLA spleen mod,GAA inhib,GAA glycogen mod,aGlu spleen mod
CSc1ccc2c(c1)[C@H](N1CCN(C)CC1)Cc1ccccc1S2,12.6µM*,-9.3,8.1%,.,.,6.0%
Cn1c(=O)c2[nH]c(Nc3ccccc3)nc2n(C)c1=O,0.0%,2.5,-4.1%,-5.4%,7.08µM*,1.9%
COc1ccccc1-c1nnc2n1N=C(c1ccc(O)c(O)c1)CS2,-5.9%,-3.0,-1.4%,-7.3%,11.2µM*,-1.2%
COc1ccc(-c2[nH]c(-c3ccccc3)nc2SCC(=O)Nc2ccc3c(c2)OCO3)cc1,.,.,.,.,-11.1%[76.3 µM],.
N#Cc1c(Cl)cccc1N1CCC(C(N)=O)CC1,14.8%,0.8,8.4%,.,4.43µM*,11.2%
Cc1ccc(CNC(=O)Cc2cccs2)cc1,4.0%,-12.2,5.0%,-5.3%,2.1%,-13.2%
C(=Nc1ccc(Nc2ccccc2)cc1)c1ccc2ccccc2c1,-5.9%,-0.8,-9.1%,-4.6%,17.8µM*,-3.1%
NC(=O)Cc1c[nH]c2cccc(O)c12,9.4%,7.1,-1.8%,1.5%,10µM*,4.0%
O=c1c2ccccc2[nH]c2ccc(O)cc12,-6.7%,.,.,.,20µM*,.
CCOC(=O)N1CCN(Cc2nc3cc(NC(=O)c4ccccc4Cl)ccc3n2C(C)C)CC1,.,.,.,.,-5.3%[76.3 µM],.
O=C(/C=C/c1ccc(O)c(O)c1)NC(=O)c1ccccc1O,-24.2%,-5.0,10.5%,.,3.55µM*,4.1%
C[C@H](NC(=O)[C@@H](N)Cc1ccc(O)cc1)C(=O)NCC(=O)N[C@H]1CSSC[C@@H](C(=O)O)NC(=O)[C@H](CO)NC(=O)[C@H]([C@@H](C)O)NC(=O)[C@H](Cc2ccccc2)NC(=O)[C@H]([C@@H](C)O)NC(=O)[C@H](CCCCN)NC(=O)[C@@H](Cc2c[nH]c3ccccc23)NC(=O)[C@H](Cc2ccccc2)NC(=O)[C@H](Cc2ccccc2)NC(=O)[C@H](CC(N)=O)NC(=O)[C@H](CCCCN)NC1=O,-6.1%,.,3.0%,.,.,4.3%
CCOc1cccc(CNc2ccc(O)cc2)c1OCc1ccccc1Cl,7.6%,-2.7,4.9%,-1.2%,6.31µM*,-2.2%
CCCCC(=O)NNC(=S)NC(=O)c1ccc(C)cc1,-10.5%,7.7,2.3%,?,-29.4%,-11.5%
Nc1nc(N2CCN(C(c3ccccc3)c3ccccc3)CC2)n[nH]1,-6.8%,0.7,3.7%,4.5%,?,-2.1%
OCc1ccc(-c2ccc(-c3ccc(CO)s3)o2)s1,?,?,?,.,.,16.6%
O=C(Nc1ccc(F)cc1)c1c(Cl)nc2ccccn12,0.2%,10.2,-8.7%,1.2%,4.3%,0.5%
Oc1cnn(-c2ccccc2)c1,1.4%,6.2,-2.2%,4.2%,19.8µM*,5.2%
CCOC(=O)Cc1csc(Nc2c(C)n(C)n(-c3ccccc3)c2=O)n1,5.5%,6.7,1.7%,-0.8%,10µM*,-1.1%
COc1ccc(N2C(=O)C(Cl)=C(Nc3c(C)n(C)n(-c4ccccc4)c3=O)C2=O)cc1,-1.7%,-14.0,-1.9%,5.6%,25.1µM*,1.8%
CCn1c(COc2ccc(C)cc2)nnc1SCC(=O)NCc1ccco1,-6.3%,-2.6,0.2%,-5.4%,2.7%,4.2%
COC(=O)c1cc(O)c(OCc2ccccc2)c(O)c1,-1.7%,-4.7,3.6%,-3.0%,-24.9%,-15.2%
C/C(=N\NC(=S)Nc1ccccc1)C1Cc2ccccc2C(=O)O1 (configuration not stated),11.1%,-13.8,-4.5%,.,15.8µM*,2.3%
Cc1cc(C)cc(N(CC(=O)Nc2cc(C)ccc2C)S(=O)(=O)c2c(C)[nH]c(=O)[nH]c2=O)c1,8.91µM*,.,.,.,.,.
COC(=O)c1cc(NCc2c(F)cccc2Cl)ccc1N1CCOCC1,-3.6%,2.0,1.8%,0.0%,12.5µM*,3.0%
SMILES,N370S GC mod,GLA inh pH 4.5,GLA spleen mod,GAA inhib,GAA glycogen mod,aGlu spleen mod
C=CCNC(=S)Nc1ccc(C(N)=O)cc1,1.7%,1.3,-9.1%,11.9%,3.1%,-1.8%
C=CCc1cccc(C=Nc2cc(Br)ccc2O)c1O,-19.3%,7.9,-2.5%,-5.3%,?,-6.3%
Oc1ccc(-c2nc3ncccn3c2Nc2ccc3c(c2)OCCO3)cc1,.,0.5,-7.0%,-6.9%,25.1µM*,-12.2%
NNc1nc(-c2ccccc2)cc(-c2ccccc2)n1,3.6%,0.6,-14.2%,4.3%,-16.5%,-2.8%
CC(=O)N=c1sc2ccccc2n1C,5.9%,-6.1,0.7%,-10.4%,5.6%,1.1%
O=C1CC(N2CCN(c3ccc(O)cc3)CC2)C(=O)N1Cc1cccs1 (configuration not stated),-6.2%,-1.5,8.7%,-3.4%,6.31µM*,-11.4%
Nc1nc(N2CCN(Cc3ccccc3)CC2)n[nH]1,-0.9%,7.8,3.8%,7.1%,5.62µM*,-4.2%
O=C(O)C1OC(Oc2c(-c3ccc(O)c(O)c3)oc3cc(O)cc(O)c3c2=O)C(O)C(O)C1O (configuration not stated),-21.5%,-12.4,-11.7%,1.4%[15.4 µM],3.98µM*,-16.7%
CC[C@H](C)[C@H](NC(=O)[C@H](Cc1ccc(O)cc1)NC(=O)[C@@H](NC(=O)[C@H](CCCN=C(N)N)NC(=O)[C@@H](N)CC(=O)O)C(C)C)C(=O)N[C@@H](Cc1ccc(N)cc1)C(=O)N1CCC[C@H]1C(=O)N[C@@H](Cc1ccccc1)C(=O)O,-8.4%,.,0.9%,.,.,-14.3%
CC(=O)Nc1ccc(N/C=C/C(=O)c2ccco2)cc1,12.6%,-2.9,-1.6%,-6.0%,-6.9%,-2.7%
COCCCNC(=O)c1c(NC(=O)Cc2coc3c(C)c(C)ccc23)sc2c1CCCC2,.,.,.,.,8.8%[76.3 µM],.
COc1ccc(S(=O)(=O)Nc2c(C(=O)O)[nH]c3ccc(OC)cc23)c(OC)c1,0.4%,.,.,.,?,.
Cc1nc(NS(=O)(=O)c2ccccc2)sc1NC(=O)OCCN(C)C,4.1%,2.7,1.2%,-5.2%,25.1µM*,-4.6%
Cc1ccc2nc(-c3ccc(SCC(=O)O)nc3)[nH]c2c1,14.2%,-2.8,4.3%,2.8%,3.4%,-0.8%
CCOc1ccccc1-c1nnc2n1N=C(c1cc(OC)ccc1OC)CS2,6.4%,.,-4.1%,.,.,0.8%
CS(=O)(=O)n1nc(-c2ccco2)nc1NCc1ccccc1Cl,.,.,.,.,7.6%[76.3 µM],.
Cc1c(NC(=O)/C(C#N)=C/c2ccc(-c3cccc(Cl)c3)o2)c(=O)n(-c2ccccc2)n1C,-10.9%,-9.4,-9.5%,?,-8.2%,-7.2%
CN1C(=O)/C(=C/C=C2\SCCN2C)N(C)C1=S,-10.1%,-10.9[21.1 µM],-2.6%,?,11.2µM*,-3.1%
COc1ccc(NCCNc2ccc(OC)cc2)cc1,5.4%,5.3,-0.3%,0.7%,7.88µM*,-9.2%
COc1ccc2[nH]cc(CCNc3nc(-c4ccc(N(C)C)cc4)nc4ccccc34)c2c1,?,.,23.5%,.,.,1.6%
CCNc1nc(NCC)nc(N(C)N)n1,3.9%,5.9,7.6%,-2.5%,35.5µM*,1.5%
